# Sm TGR block = inhibitors of Schistosoma mansoni thioredoxin glutathione reductase; Q962Y6; purified TGR, DTNB reduction, TNB absorbance 405 nm; Potency, µM (titrated, usually from 114 µM), inactives show at the top dose activity change, negative = inhibition, usual class: inhibitors; 360,000 compounds, 3% hits; further: on the % scale 0 is the no-effect control and ±100 the full control effect; nearly all actives have a fitted effect of over 60% in size
#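 TGR 20 nM + NADPH 100 uM (dispensed conc.), cpd preinc 15 min RT; start with NADPH (500 uM addition) then DTNB (15 mM addition). Kinetic TNB absorbance, 405 nm filter. Four-parameter Hill fit across titration.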
# Pf growth 48h = P. falciparum growth inhibition at 48 hours (one generation). P. falciparum luciferase growth in erythrocytes, 48 h. Potency, µM (top dose mostly 28.7 µM), without a hit: top-dose activity change, negative = inhibition, hits mostly inhibitors. 310,000 compounds, 5.9% hits. AID 504832; further: on the % scale 0 is the no-effect control and ±100 the full control effect
#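 Firefly luciferase activity from engineered P. falciparum reports growth; inhibitors lower the luminescent signal. Cultures contained 2% hematocrit erythrocytes at 0.1% final parasitemia.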
# NS1 inh = influenza NS1 inhibition. Potency, µM (highest dose often 46.1 µM), inactives show at the highest dose activity, positive = more growth. 270,000 compounds, 0.4% hits; calls by dose curve; further: actives are rising curves; nearly all actives have a fitted effect of over 50% in size
#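 Read-out: OD600 growth recovery of NS1-expressing budding yeast. Cells grown overnight at 30C in -URA glucose medium, washed, resuspended and diluted 1:100 in 2% galactose assay medium, pH 6.0. Same strain lacking NS1 served as positive control.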
# Pf growth 96h = P. falciparum growth inhibition at 96 hour, primary screen for plastid delayed-death inhibitors | Potency, µM (series often up to 28.7 µM), without a hit: at the highest dose activity change, negative = inhibition, most hits filed as inhibitors | 320,000 compounds, 6.9% hits | P. falciparum luciferase reporter growth, 96 h; further: on the % scale 0 is the no-effect control and ±100 the full control effect
#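 P. falciparum expressing integrated firefly luciferase grown in erythrocytes (2% hematocrit, 0.05% parasitemia final) with compounds for 96 hours at 37 C, 5% CO2. Growth inhibition read as loss of luminescence after adding luciferase detection reagent.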
# AMA1-RON2 inh = AMA1-RON2 (P. falciparum) interaction inhibition. AlphaScreen AMA1-biotinylated RON2 peptide binding. Potency, µM (series often up to 58.2 µM), for inactives: at the highest dose activity change, negative = inhibition, usual class: inhibitors. 360,000 compounds, 0.2% hits. AID 720542;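 further: 0% = vehicle wells and -100% = peptide control; nearly all actives have a fitted effect of over 45% in size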
#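 AMA1 (3D7) with his tag at 25 nM final met compounds first, then biotinylated RON2 peptide at 25 nM; detection used donor plus acceptor beads, 10 µg/mL apiece, read by AlphaScreen after 30 min at room temperature.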
# * marks the source's active call; other numbers are inactive results; ? = inconclusive; . = no result given; [ ] = remark or other dose. Sampled rows, rich in hits. Any-hit rate of the full collection: about 11%. Unless noted, the call rests on the fitted dose curve; in most records, active means well fitted curve in the direction sought with a large enough effect; inconclusive means small, poorly fitted or top-dose-only effect, or another doubt; inactive means no such curve, though single readings can be large; an effect the other way counts as inactive or inconclusive. Potency means the concentration at half of the fitted maximal effect.
SMILES,Sm TGR block,Pf growth 48h,NS1 inh,Pf growth 96h,AMA1-RON2 inh
COc1ccc(/C=C/C(=O)NCCCNC(=O)/C=C/c2ccc(OC)c(OC)c2)cc1OC,.,.,.,.,0%
CN1CCN(c2ccccc2NC(=O)c2ccc(-c3ccccc3[N+](=O)[O-])o2)CC1,3%,5.2µM*,-4%,29%,-13%
O=C(Nc1ccc2c(c1)OCCO2)c1cccs1,0%,97%,-10%,2.6µM*,12%
COc1ccc(CCNC(=O)CSc2c[nH]c3ccccc23)cc1OC,-1%,-1%,.,-1%,-3%
O=C(NC1=NCCS1)c1cc(-c2cccc(Br)c2)nc2ccccc12,4%,?,-29%,-6%,22%
O=C(c1ccc(CNS(=O)(=O)c2ccccc2)cc1)N1CCC2(CC1)OCCO2,40µM*,55%,-10%,8.3µM*,1%
CN(C)CCCNC(=O)CC(c1ccc(F)cc1)c1ccco1 (centres undefined),-13%,1%,-3%,?,6%
CCOc1ccc2nc(SCC(=O)N3c4ccccc4Sc4ccccc43)sc2c1,-7%,3%,-1%,-11%,6%
CCN1C(=O)[C@H]2[C@H]3CN=C(SCc4ccccc4)N3[C@@](CC)(C(=O)OC)[C@H]2C1=O,.,.,.,.,6%
O=C(Sc1cccc2cccnc12)c1ccccc1Br,-19%,1.3µM*,-60%,4.7µM*,.
C=CCn1c(NCc2ccc(OC)cc2O)nc2ccccc21,-6%,?,0%,2.9µM*,-8%
COC(=O)C1=C(C)N(c2cc(C)cc(C)c2)/C(=C/c2ccco2)C1=O,?,8.3µM*,.,5%,0%
CCOc1ccc(-c2nc(CSCC(=O)NC3CCN(Cc4ccccc4)CC3)c(C)o2)cc1,.,.,.,.,-18%
Cc1oc(C(C)(C)C)cc1-c1cc(NC(=O)c2ccc([N+](=O)[O-])cc2)n[nH]1,-3%,1.9µM*,1%,2.3µM*,-3%
CCCCCCCNC(=O)C1(CC2CC(c3ccccc3)=NO2)CCN(C(=O)c2ccccc2)CC1 (centres undefined),-18%,12µM*,.,9.3µM*,1%
COc1ccc(C(=O)NCC2(c3ccccc3)CCCC2)c(OC)c1,0%,13%[0.00184 µM],-5%,?,-9%
COCCNc1nc(-c2ccc(OC)cc2)c(-c2ccc(OC)cc2)s1,1%,0%,.,?,-24%
O=[N+]([O-])c1cc(Cl)c(O)c2ncccc12,11µM*,-6%,.,10%,-84%
CCCCCC(=O)N1C[C@H](O)[C@@H](n2cc(C3CC3)nn2)C[C@@H]1c1ccc(Cl)cc1,.,.,.,.,-1%
Cc1ccc(NC(=O)c2cc(-n3cnnc3)ccc2Cl)cc1,-3%,-12%,-4%,3%,23%
CCOc1ccc(OCC)c(NS(=O)(=O)c2cc(-c3cnc(C)o3)ccc2OC)c1,0%,.,.,.,.
COc1ccc(C2=NN3C(C2)c2ccccc2OC3c2cccs2)cc1 (centres undefined),?,70%,-8%,?,27%
COc1ccc(OC)c(NC(=O)c2cc(S(=O)(=O)NCc3ccco3)ccc2F)c1,1%,0%,-32%,1.2µM*,7%
CC1Sc2ccc(S(=O)(=O)N3CCC(C(=O)NCc4ccco4)CC3)cc2NC1=O (centres undefined),-19%,?,3%,?,-1%
CC(C)(C)NC(=S)NCc1ccco1,25µM*,?,20%,?,17%
SMILES,Sm TGR block,Pf growth 48h,NS1 inh,Pf growth 96h,AMA1-RON2 inh
CCn1c(SCc2ccc(C#N)cc2)nnc1-c1ccc(S(=O)(=O)N2CCCCC2)cc1,11%,1.5µM*,10%,-2%,3%
Fc1ccccc1NC(=S)N1CCN(C/C=C/c2ccccc2)CC1,-1%,3%,8%,0.59µM*,-8%
Cn1c(SCC(=O)N2c3ccccc3Sc3ccccc32)nc2ccccc21,3%,?,30%,?,2%
Cn1cnc(S(=O)(=O)N2CCCC(C(=O)NCc3ccccc3Cl)C2)c1 (centres undefined),1%,.,.,.,.
N#CC1(NC(=O)CSc2nnc(-c3ccccc3F)n2N)CCCCC1,-7%,13%,.,13%,7%
CC(=O)Oc1ccc2c(c1)C(=O)CCCCCC(=O)O2,.,.,.,.,7%
COc1cccc(CSc2nc3n(n2)C(c2cccc(F)c2)C(C(=O)Nc2ccccc2C)=C(C)N3)c1 (centres undefined),2%,.,.,.,.
CC12CCC(c3c(CO)nn(-c4ccccc4)c31)C2(C)C (centres undefined),4%,?,-5%,10µM*,-6%
COc1ccc(Cl)cc1NC(=O)C(C)NC(c1ccccc1)c1ccccc1 (centres undefined),4%,13µM*,-7%,2.9µM*,-7%
O=C(COc1ccc(-c2nnco2)cc1)Nc1ccc(F)c(Cl)c1,.,.,.,.,-3%
O=C(NC(=S)N1CCN(C/C=C/c2ccccc2)CC1)c1cccnc1,-15%,9.3µM*,2%,3.3µM*,25%
N#C/C(=C\c1ccc(O)cc1)C(=O)NCC1CCCO1 (centres undefined),-3%,.,.,.,.
COc1ccc(C2CC(c3cccs3)=NN2C(=O)CCl)cc1OC (centres undefined),4.5µM*,?,-2%,?,2%
O=C(O)CNC(=O)c1ccc(Oc2c(F)c(F)c(Oc3ccc(C(=O)NCC(=O)O)cc3)c(F)c2F)cc1,-3%,14%,9%,0%,0%
CC(=O)N(\C=C/C=C/C=C1\Sc2ccccc2C1=O)c1ccccc1,16µM*,?,.,64%,-2%
Cc1ccc(CCNC(=O)c2cc3sccc3n2Cc2ccc(F)cc2)cc1,8%,.,.,.,.
OCCC1CN(Cc2cn[nH]c2C2CCCCC2)CCN1C1CCCCC1 (centres undefined),-1%[57.1 µM],-19%,-3%,-5%,5%
COc1ccc(N2C(=O)/C(=C/c3ccc(N(C)C)o3)C(=O)NC2=S)cc1,?,.,5%,1%,37%
CCCCCCCCOc1ccccc1C(=O)Nc1ccc(C(=O)OCC[N+](C)(CC)CC)cc1,.,15µM*,.,1.3µM*,.
O=C(NCCN1CCOCC1)C1CC(=O)N(c2ccc(Cl)cc2)C1 (centres undefined),6%,5%,-4%,27%,-4%
